Data from PubChem BioAssay (Tox21).
Inconclusive results are not listed. Active and inactive are the calls of the source. Unless noted, calls come from the whole dose curve; as a rule, active = well fitted curve in the direction sought with a large enough effect in the repeat runs; inconclusive = weak or mixed curves; inactive = no such curve, though single readings can be large; an effect the other way counts as inactive or inconclusive.

How the values were obtained:
[1] = qHTS assay to identify small molecule antagonists of the estrogen related receptor (ERR) signaling pathway - cell viability counter screen (AID 1224818);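 note: series mostly up to about 46 µM; viability measured after 17.5 h of compound exposure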
How it was run: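 Cells carrying the ERR pathway reporter were seeded and incubated for 6 hours before compound addition. After a 17.5-hour exposure at 37 C, live-cell protease activity was measured by CellTiter-Fluor fluorescence following 30 minutes of incubation.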

[2] = qHTS assay to identify small molecule antagonists of the estrogen related receptor signaling pathway with the pleiotropic PPARgamma coactivator (PGC) cell viability counter screen (AID 1224822;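 note: series mostly up to about 46 µM; viability read after 17.5 h compound exposure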)
How it was run: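 Seed PGC/ERR cells (2,000/well); incubate 6 h at 37 C/5% CO2; pin-transfer compounds in DMSO; incubate 17.5 h at 37 C; add CellTiter-Fluor; after 30 min read fluorescence.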

[3] = qHTS assay to identify small molecule agonists of the estrogen related receptor (ERR) signaling pathway (AID 1224820)
How it was run: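 Quantitative HTS of the LOPAC library used NTP ERR reporter cells treated 18 h at 37 C. Signal is luminescence after One-Glo addition and a 30 min room-temperature incubation.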

[4] = tested on: estrogen-related receptor alpha (ERRalpha) with PGC-1alpha coactivator, human; test: qHTS assay to identify small molecule antagonists of the estrogen related receptor signaling pathway with the pleiotropic PPARgamma coactivator (PGC) (AID 1224821; calls by dose curve;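 note: series mostly up to about 46 µM; lower luminescence signal means antagonism of PGC/ERR signalling; nearly all actives have a fitted effect of over 50% in size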)
How it was run: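 Quantitative HTS for antagonism: PGC/ERR cells received compounds after 6 h attachment and were incubated 18 h at 37 C, with luminescence (One-Glo) as the endpoint.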

[5] = qHTS assay to identify small molecule agonists of the estrogen related receptor signaling pathway with the pleiotropic PPARgamma coactivator (PGC) (AID 1224823)
How it was run: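 Cell-based luciferase assay in the NTP-supplied PGC/ERR line, 2,000 cells/well; 18 h compound exposure at 37 C, luminescence after One-Glo.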

[6] = qHTS assay for small molecule agonists of the p53 signaling pathway (AID 651631; calls by dose curve; note: nearly all actives have a fitted effect of over 15% in size)
How it was run: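 HCT-116 p53RE-bla reporter line, 16 h compound treatment at 37 °C, then fluorescence after 2 h with B/G FRET substrate.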

[7] = qHTS assay for small molecules that induce genotoxicity in human embryonic kidney cells expressing luciferase-tagged ATAD5 (AID 651632); note: nearly all actives have a fitted effect of over 15% in size
How it was run: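 Increased luciferase signal from ATAD5-tagged reporter cells indicates DNA-damage-driven ATAD5 induction. HEK293T cells are treated for 16 hr at 37C before detection with Amplite.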

[8] = qHTS assay for small molecule agonists of the p53 signaling pathway - cell viability (AID 651633; calls by dose curve;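 note: p53RE-bla HCT reporter cells with a stable beta-lactamase p53 reporter; series mostly up to about 83 µM; nearly all actives have a fitted effect of over 30% in size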)
How it was run: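 Viability counter-read: CellTiter-Glo luminescence (30 min, room temperature) in the same p53RE-bla plates. These plates had been exposed to compounds for 16 h at 37 C.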

[9] = qHTS assay for small molecules that induce genotoxicity in human embryonic kidney cells expressing luciferase-tagged ATAD5 - cell viability (AID 651634; calls by dose curve; note: nearly all actives have a fitted effect of over 25% in size)
How it was run: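 Cytotoxicity counterscreen in HEK293T cells bearing an ATAD5-luciferase reporter: live-cell protease activity measured by CellTiter-Fluor fluorescence after 15.5 hr compound exposure.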

[10] = qHTS assay for small molecule disruptors of the mitochondrial membrane potential - cell viability (AID 720634; calls by dose curve;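 note: human HepG2 liver cancer cells; series mostly up to about 83 µM; nearly all actives have a fitted effect of over 20% in size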)
How it was run: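 After overnight attachment at 37 C, HepG2 cells received compound or DMSO vehicle for 1 hr. Viability is then taken from ATP-driven luminescence following a 30 min room-temperature CellTiter-Glo step.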

[11] = qHTS assay for small molecule disruptors of the mitochondrial membrane potential (AID 720635)
How it was run: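 Mitochondrial membrane potential tracked with Mito-MPS dye, red aggregates (ex 540/em 590 nm) against green monomers (ex 490/em 535 nm). Compound treatment 1 hr at 37C, dye 30 min in HepG2.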

[12] = qHTS assay to test for compound auto fluorescence at 590 nm (red) in HepG2 cells (AID 720674)
How it was run: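 1 hr compound incubation on HepG2 cells, 37 C, 5% CO2; plate read ex 540 nm / em 590 nm; intensities reported as Rose Bengal sodium equivalents.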

[13] = qHTS assay to test for compound auto fluorescence at 535 nm (green) in HepG2 cells (AID 720675)
[14] = qHTS assay to test for compound auto fluorescence at 590 nm (red) in HEK293 cells (AID 720679)
How it was run: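 Red channel, Ex/Em 540/590nm; signal expressed as equivalency to Rose Bengal sodium. HEK293, 2,000 cells/well, 10% dialyzed FBS; 23 nL compound pinned after 4-5 hr attachment; overnight 37C/5% CO2 before reading.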

[15] = qHTS assay to test for compound auto fluorescence at 535 nm (green) in HEK293 cells (AID 720680)
[16] = qHTS assay to test for compound auto fluorescence at 460 nm (blue) in HEK293 cell free culture (AID 720681)
How it was run: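 Blue fluorescence (Ex 405/Em 460 nm, triamterene-equivalent) was read immediately after pin transfer of compound or DMSO into medium (DMEM, 10% FBS) without cells.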

[17] = qHTS assay to test for compound auto fluorescence at 535 nm (green) in HEK293 cell free culture (AID 720682)
How it was run: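 Steps: dispense DMEM/10% FBS into empty wells; pin in compound or DMSO; measure fluorescence at 485/535 nm. Values are fluorescein equivalents.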

[18] = qHTS assay to test for compound auto fluorescence at 590 nm (red) in HEK293 cell free culture (AID 720683)
How it was run: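 Red-channel autofluorescence of compounds in culture medium (DMEM, 10% FBS), no cells, measured at 540/590 nm. Rose Bengal sodium is the reference fluorophore for equivalence.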

[19] = qHTS assay to test for compound auto fluorescence at 590 nm (red) in HepG2 cell free culture (AID 720684)
How it was run: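 Plate contents were MEM with 10% FBS plus test compound or DMSO, no cells. Fluorescence was recorded with 540 nm excitation and 590 nm emission.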

[20] = qHTS assay to test for compound auto fluorescence at 460 nm (blue) in HepG2 cell free culture (AID 720685)
How it was run: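 Compound (23 nL) or DMSO pinned into cell-free MEM with 10% FBS; blue fluorescence read at 405/460 nm excitation/emission, expressed as auto-fluorescence equivalency to triamterene.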

[21] = qHTS assay to test for compound auto fluorescence at 535 nm (green) in HepG2 cell free culture (AID 720686)
[22] = qHTS assay to test for compound auto fluorescence at 460 nm (blue) in HepG2 cells (AID 720687)
How it was run: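 Blue-channel autofluorescence (Ex/Em 405/460 nm, triamterene-equivalent) was measured after 1 hr compound exposure at 37 C, 5% CO2. Cells were HepG2, plated overnight at 37 C in MEM plus 10% FBS.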

[23] = biological target: Glucocorticoid receptor (Homo sapiens) (UniProt P04150); test: qHTS assay to identify small molecule agonists of the glucocorticoid receptor (GR) signaling pathway (AID 720691; active = well fitted activation curve with a large enough effect in the signal ratio in the repeat runs, not every such curve was filed as active; the % refers to the signal ratio)
How it was run: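 Agonist mode in a HeLa line carrying a GRE-controlled beta-lactamase reporter. Compounds act for 18 h at 37 C before a 2 h room-temperature FRET substrate step and fluorescence reading.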

[24] = biological target: Glucocorticoid receptor (Homo sapiens) (UniProt P04150); test: qHTS assay to identify small molecule antagonists of the glucocorticoid receptor (GR) signaling pathway (AID 720692; active = well fitted inhibition curve with a large enough effect in the signal ratio in the repeat runs, not every such curve was filed as active; the % refers to the signal ratio)
How it was run: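 Cells plated, rested 4 h at 37 C/5% CO2; compounds in DMSO pin-transferred; dexamethasone added to 5 nM final; 18 h at 37 C; B/G FRET substrate added, 2 h room temperature; fluorescence measured.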

[25] = qHTS assay to identify small molecule antagonists of the glucocorticoid receptor (GR) signaling pathway - cell viability counter screen (AID 720693); note: nearly all actives have a fitted effect of over 55% in size
[26] = qHTS assay to identify small molecule antagonists of the androgen receptor (AR) signaling pathway - cell viability counter screen (AID 743033; note: nearly all actives have a fitted effect of over 45% in size)
[27] = qHTS assay to identify small molecule antagonists of the thyroid receptor (TR) signaling pathway - cell viability counter screen (AID 743064); note: nearly all actives have a fitted effect of over 50% in size
How it was run: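 Plate GH3.TRE-Luc cells; incubate 4 h at 37 °C; add compound, then T3 to 1 nM final; incubate 23.5 h; add CellTiter-Fluor; incubate 30 min at 37 °C, 5% CO2; read fluorescence.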

[28] = qHTS assay to identify small molecule antagonists of the thyroid receptor (TR) signaling pathway (AID 743065); note: series mostly up to about 70 µM; nearly all actives have a fitted effect of over 55% in size
How it was run: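 Antagonism measured as loss of luciferase signal in GH3 cells stably carrying a TRE-luciferase reporter, co-treated with compound and T3 (1 nM final) for 23.5 h at 37 C. Viability was read in the same well by CellTiter-Fluor.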

[29] = tested on: thyroid hormone receptor (rat, GH3 cells); test: qHTS assay to identify small molecule agonists of the thyroid receptor (TR) signaling pathway (AID 743066; calls by dose curve)
[30] = biological target: Estrogen receptor (Homo sapiens) (UniProt P03372); test: qHTS assay to identify small molecule antagonists of the estrogen receptor alpha (ER-alpha) signaling pathway (AID 743069; active = well fitted curve in the direction sought with a large enough effect in the signal ratio in the repeat runs, not every such curve was filed as active; the % refers to the signal ratio)
How it was run: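 Compound effects are measured against 17beta-estradiol stimulation in HEK293 cells with a UAS-controlled beta-lactamase reporter for ER-alpha. Exposure lasts 18 hr at 37C; LiveBLAzer B/G FRET substrate follows for 2 hr at room temperature.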

[31] = biological target: Estrogen receptor (Homo sapiens) (UniProt P03372); test: qHTS assay to identify small molecule agonists of the estrogen receptor alpha (ER-alpha) signaling pathway (AID 743075; calls by dose curve)
[32] = qHTS assay to identify small molecule antagonists of the estrogen receptor alpha (ER-alpha) signaling pathway using the BG1 cell line (AID 743080; calls by dose curve;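 note: BG1 cells stimulated with 17beta-estradiol alongside compound; series mostly up to about 70 µM; nearly all actives have a fitted effect of over 25% in size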)
How it was run: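 Luminescence from a 4×ERE-luciferase reporter in BG1-Luc-4E2 cells served as read-out. Cells, pre-cultured 5 days in stripped-serum phenol-red-free medium, were exposed to compound with 17beta-estradiol co-stimulation for 21.5 h at 37 C.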

[33] = qHTS assay to identify small molecule antagonists of the estrogen receptor alpha (ER-alpha) signaling pathway using the BG1 cell line - cell viability counter screen (AID 743081);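 note: compound given together with 17beta-estradiol as the ER stimulus; series mostly up to about 70 µM; nearly all actives have a fitted effect of over 45% in size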
Aromatase (Homo sapiens) = Aromatase (Homo sapiens) (UniProt P11511); test: qHTS assay to identify aromatase inhibitors (AID 743083); note: series mostly up to about 70 µM; nearly all actives have a fitted effect of over 55% in size
[34] = qHTS assay to identify aromatase inhibitors - cell viability counter screen (AID 743084);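 note: cells stimulated with testosterone during compound exposure; nearly all actives have a fitted effect of over 55% in size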
[35] = biological target: Aryl hydrocarbon receptor (Homo sapiens) (UniProt P35869); test: qHTS assay to identify small molecule that activate the aryl hydrocarbon receptor (AhR) signaling pathway (AID 743085);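 note: HG2L7.5c1 human HepG2 liver cells with stably integrated DRE-driven firefly reporter; series mostly up to about 70 µM; nearly all actives have a fitted effect of over 15% in size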
How it was run: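 Steps: seed HepG2-AhR-luc cells; allow 5 h at 37C; pin-transfer test compound or vehicle; incubate 24 h at 37C; add viability dye (30 min, 37C) and read fluorescence; add luciferase substrate (30 min, RT) and read luminescence.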

[36] = qHTS assay to identify small molecule that activate the aryl hydrocarbon receptor (AhR) signaling pathway - cell viability counter screen (AID 743086);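 note: HepG2 liver cells carrying the AhR DRE luciferase reporter; series mostly up to about 70 µM; nearly all actives have a fitted effect of over 45% in size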
How it was run: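 Cytotoxicity counter screen: CellTiter-Fluor signal (30 min, 37 C) in 4000 HepG2 cells/well carrying the DRE-luciferase reporter, following 24 h compound exposure at 37 C.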

[37] = biological target: Peroxisome proliferator-activated receptor gamma (Homo sapiens) (UniProt P37231); test: qHTS assay to identify small molecule agonists of the peroxisome proliferator-activated receptor gamma (PPARg) signaling pathway (AID 743094; active = well fitted activation curve with a large enough effect in the signal ratio in the repeat runs, not every such curve was filed as active; the % refers to the signal ratio)
How it was run: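 Quantitative HTS agonist mode: stable HEK293H line with UAS-beta-lactamase reporter under PPARg control, 17 h compound exposure at 37C, fluorescence after 1 h FRET substrate loading at room temperature.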

[38] = qHTS assay to identify small molecule phospholipidosis (PLD) inducers (AID 1259344; active = well fitted curve in the direction sought with a large enough effect; an effect the other way counts as inactive or inconclusive)
How it was run: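 Fluorescent phospholipid staining (LipidTOX Red) measured by automated microscopy in fixed HepG2 cells after 24 h treatment; nuclei counterstained with Hoechst 33342; amiodarone as reference inducer.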

Measured: Potency

Estrogen receptor (Homo sapiens), sequence (P03372 whole entry, looked up): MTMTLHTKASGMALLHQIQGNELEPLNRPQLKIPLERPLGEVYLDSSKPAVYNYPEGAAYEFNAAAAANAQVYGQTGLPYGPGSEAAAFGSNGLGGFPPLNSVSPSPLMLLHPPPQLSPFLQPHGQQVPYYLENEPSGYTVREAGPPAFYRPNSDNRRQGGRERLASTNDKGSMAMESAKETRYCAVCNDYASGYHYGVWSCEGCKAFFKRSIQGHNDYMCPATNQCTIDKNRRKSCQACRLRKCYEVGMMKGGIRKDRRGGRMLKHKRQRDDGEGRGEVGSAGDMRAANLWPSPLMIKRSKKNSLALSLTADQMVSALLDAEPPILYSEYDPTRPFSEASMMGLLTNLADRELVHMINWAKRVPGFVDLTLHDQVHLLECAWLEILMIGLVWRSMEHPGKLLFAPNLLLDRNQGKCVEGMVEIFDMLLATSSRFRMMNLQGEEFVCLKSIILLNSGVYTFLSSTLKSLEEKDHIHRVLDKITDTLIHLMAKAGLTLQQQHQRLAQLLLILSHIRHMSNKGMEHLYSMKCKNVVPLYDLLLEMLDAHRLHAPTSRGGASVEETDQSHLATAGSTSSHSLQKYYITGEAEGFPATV
Glucocorticoid receptor (Homo sapiens), sequence (P04150 whole entry, looked up): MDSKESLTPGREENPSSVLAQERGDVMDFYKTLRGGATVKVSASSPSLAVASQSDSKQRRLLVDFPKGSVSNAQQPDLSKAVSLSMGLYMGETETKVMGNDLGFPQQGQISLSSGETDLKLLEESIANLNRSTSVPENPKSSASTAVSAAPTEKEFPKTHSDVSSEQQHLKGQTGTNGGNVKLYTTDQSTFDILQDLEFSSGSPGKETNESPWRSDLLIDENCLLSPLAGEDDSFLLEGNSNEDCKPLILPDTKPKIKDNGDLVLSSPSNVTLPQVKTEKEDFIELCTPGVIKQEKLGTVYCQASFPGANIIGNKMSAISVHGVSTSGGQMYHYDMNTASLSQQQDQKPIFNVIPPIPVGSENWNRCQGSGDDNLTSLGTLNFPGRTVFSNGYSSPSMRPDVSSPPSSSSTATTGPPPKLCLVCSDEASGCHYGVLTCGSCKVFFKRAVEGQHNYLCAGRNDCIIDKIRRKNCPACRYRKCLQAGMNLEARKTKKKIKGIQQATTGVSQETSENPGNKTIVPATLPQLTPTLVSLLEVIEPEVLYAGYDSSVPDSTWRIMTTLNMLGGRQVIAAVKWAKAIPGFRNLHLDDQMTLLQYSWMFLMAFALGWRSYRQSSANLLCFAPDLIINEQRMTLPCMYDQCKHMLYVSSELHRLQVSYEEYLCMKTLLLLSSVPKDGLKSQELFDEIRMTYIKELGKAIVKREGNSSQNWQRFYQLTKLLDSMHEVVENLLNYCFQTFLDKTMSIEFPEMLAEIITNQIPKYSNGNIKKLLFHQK
Peroxisome proliferator-activated receptor gamma (Homo sapiens), sequence (P37231 whole entry, looked up): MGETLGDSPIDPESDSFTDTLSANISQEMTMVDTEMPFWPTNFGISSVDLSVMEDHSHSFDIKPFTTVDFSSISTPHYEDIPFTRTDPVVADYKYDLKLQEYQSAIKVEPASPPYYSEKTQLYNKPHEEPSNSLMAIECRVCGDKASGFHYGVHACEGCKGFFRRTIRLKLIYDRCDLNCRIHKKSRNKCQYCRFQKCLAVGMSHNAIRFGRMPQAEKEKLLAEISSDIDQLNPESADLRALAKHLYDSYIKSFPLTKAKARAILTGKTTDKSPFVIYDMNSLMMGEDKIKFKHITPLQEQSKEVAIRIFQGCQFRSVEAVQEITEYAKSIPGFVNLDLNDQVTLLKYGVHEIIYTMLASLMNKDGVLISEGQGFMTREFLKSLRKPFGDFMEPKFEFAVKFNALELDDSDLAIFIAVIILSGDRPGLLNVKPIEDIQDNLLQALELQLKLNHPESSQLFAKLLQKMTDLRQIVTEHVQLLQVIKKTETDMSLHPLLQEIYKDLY
Aryl hydrocarbon receptor (Homo sapiens), sequence (P35869 whole entry, looked up): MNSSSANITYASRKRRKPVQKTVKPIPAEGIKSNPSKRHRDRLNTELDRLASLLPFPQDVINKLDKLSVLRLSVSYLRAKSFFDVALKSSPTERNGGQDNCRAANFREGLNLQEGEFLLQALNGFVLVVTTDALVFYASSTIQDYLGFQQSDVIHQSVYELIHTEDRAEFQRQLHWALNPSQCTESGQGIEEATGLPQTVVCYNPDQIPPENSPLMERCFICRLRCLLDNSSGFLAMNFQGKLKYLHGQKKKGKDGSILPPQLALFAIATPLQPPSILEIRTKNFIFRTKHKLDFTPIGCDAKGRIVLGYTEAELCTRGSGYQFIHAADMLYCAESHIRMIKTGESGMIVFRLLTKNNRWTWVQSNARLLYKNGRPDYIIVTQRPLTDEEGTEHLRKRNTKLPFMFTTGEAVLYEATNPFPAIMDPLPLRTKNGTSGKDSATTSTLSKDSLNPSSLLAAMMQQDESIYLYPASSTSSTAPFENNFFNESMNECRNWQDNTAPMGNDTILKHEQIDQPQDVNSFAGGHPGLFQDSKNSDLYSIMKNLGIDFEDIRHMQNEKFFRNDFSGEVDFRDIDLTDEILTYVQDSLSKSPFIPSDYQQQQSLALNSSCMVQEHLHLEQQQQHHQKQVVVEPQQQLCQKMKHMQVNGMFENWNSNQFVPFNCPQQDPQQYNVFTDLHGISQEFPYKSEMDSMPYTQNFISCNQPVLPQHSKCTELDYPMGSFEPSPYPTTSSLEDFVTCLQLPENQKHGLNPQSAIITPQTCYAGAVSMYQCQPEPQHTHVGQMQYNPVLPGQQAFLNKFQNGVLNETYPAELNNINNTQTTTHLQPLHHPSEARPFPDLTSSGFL
Aromatase (Homo sapiens), sequence (P11511 whole entry, looked up): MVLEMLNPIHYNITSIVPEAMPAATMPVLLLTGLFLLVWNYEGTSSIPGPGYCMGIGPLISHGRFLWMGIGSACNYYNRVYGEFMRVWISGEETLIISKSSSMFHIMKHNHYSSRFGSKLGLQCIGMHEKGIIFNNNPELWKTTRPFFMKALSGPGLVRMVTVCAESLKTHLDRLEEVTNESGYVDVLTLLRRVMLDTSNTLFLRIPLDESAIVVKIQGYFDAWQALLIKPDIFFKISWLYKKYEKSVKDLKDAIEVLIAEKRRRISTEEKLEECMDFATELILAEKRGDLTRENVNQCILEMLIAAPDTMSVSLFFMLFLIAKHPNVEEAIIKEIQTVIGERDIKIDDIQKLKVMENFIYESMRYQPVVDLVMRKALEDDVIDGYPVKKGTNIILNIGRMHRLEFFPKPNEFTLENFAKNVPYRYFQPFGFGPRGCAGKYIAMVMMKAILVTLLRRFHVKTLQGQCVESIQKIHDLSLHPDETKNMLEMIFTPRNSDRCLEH

CO[C@H]1CC=C2CCN3CCC4=C(CC(=O)OC4)[C@]23C1
inactive: [1] | [2]

CCN1C[C@@]2(COC)C3[C@@H](OC)C4[C@H]1C3([C@@H]1C[C@@]3(O)[C@H](OC(=O)c5ccccc5)[C@@H]1[C@]4(OC(C)=O)[C@@H](O)[C@@H]3OC)[C@H](OC)C[C@H]2O
inactive: [1] | [3] | [4] | [2] | [5]

CC[C@@H](C(N)=O)N1CCCC1=O
inactive: [1] | [2]

CCCCc1ccc(C(=O)O)nc1
inactive: all assays above
